Measurements: ChEMBL document CHEMBL4513216, “Probing the Open Global Health Chemical Diversity Library for Multistage-Active Starting Points for Next-Generation Antimalarials” (ACS Infect Dis, 2020)
The campaign covered roughly 69,000 compounds. About 8,600 (12%) showed an effect of 50% or more. The sample holds strong results, similar compounds and a random draw of the others, so the mix is not that of the screen.

What follows are compounds tested on Plasmodium berghei (assay: Screen against P. berghei liver stage (PbLuc), transformed with Luciferase, at 10uM). Conditions: tested at 10 uM.
Format: functional, HepG2

Structure (SMILES)	INHIBITION
Cn1nc(Cn2cccn2)c2c1CN(C1CCOCC1)C2	44.2%
Cc1cnc(N2CC[C@@H]3O[C@H](COCc4ccccn4)CC[C@@H]32)nc1	5.44%
Cc1ccc(CNCc2nnc3n2CC(C(F)(F)F)CC3)cc1 (stereo not given)	45.1%
Cc1ccc(C(=O)N2C[C@H](OCC3CCOCC3)[C@H]3OCCC[C@H]32)o1	-33.9%
COc1ccccc1CCN1CCCC(CN(C)Cc2c[nH]c(C)n2)C1 (stereo not given)	85.7%
COC(=O)c1cccc(C(=O)N(CCC#N)CC(C)(C)C)c1	68.6%
O=C(CCOc1ccccc1F)NC1CCCN(c2ccccn2)C1 (stereo not given)	-3.71%
CCS(=O)(=O)N1CCN(C(C)c2ccccc2OC)CC1 (stereo not given)	13.5%
Cc1nc(CN(C)C2CCN(CC3CCCC3)C2)no1 (stereo not given)	-22.9%
COCC(=O)NC(C)Cc1cccc(OC)c1 (stereo not given)	15.5%
Cc1ccc(CNC(c2ccc(F)cc2)c2nccn2C)o1 (stereo not given)	52.6%
CN1CCN(C2CCN(Cc3nc(-c4ccoc4)no3)CC2)C1=O	59.4%
Cc1ccc(C(=O)N2CCCC(N(C)C(=O)OC(C)(C)C)C2)o1 (stereo not given)	37.8%
Cc1cc(I)c2c(c1)C(=O)C(CN1CCCC1)(CN1CCCC1)CO2	-55.3%
CC(=O)N1CCC1c1cc(NC2CCOCC2)nc(C)n1 (stereo not given)	11.65%
CC(=O)Nc1ccc(OCc2noc(C(=O)N3CCCCCC3)n2)cc1	64.7%
Cc1ccc(CN2CCc3c(nnn3C)C2COCc2ccccc2)s1 (stereo not given)	59.3%
CN1CCN(C(=O)C2SCCc3sccc32)CC1 (stereo not given)	39.7%
O=C(NC1CCC1)[C@@H]1C[C@@H]2CCN(CCc3ccccc3)C[C@H]2O1	81.2%
COc1cc(C)c(C2CC(=O)NCc3nc4sccn4c32)cc1C (stereo not given)	-9.18%
Cc1nc(N2CCCC2)nc2c1CN(C(=O)N1CCOCC1)CC2	34.9%
O=C(NC1CC2(CCN(CCO)CC2)Oc2ccccc21)c1csnn1 (stereo not given)	34.9%
CSCc1nc(CCNC(=O)c2cnn(C(C)C)c2)cs1	33.4%
CCNC(=O)CN1CCC(OCC2CCCO2)CC1 (stereo not given)	68.8%
COCCN1CCC(CNC(=O)C2(c3cccc(Cl)c3)CC2)C1 (stereo not given)	30.6%
c1cncc(CN2CCn3c(Cn4cncn4)cnc3C2)c1	31.1%
NC(=O)C1CCN(C(=O)CCCc2nnc(-c3ccccc3)o2)CC1	33.7%
CCCc1nc(C(C)(C)NC(=O)C2CC(=O)N(CC(C)C)C2)no1 (stereo not given)	-5.25%

Structure (SMILES)	INHIBITION
CN(c1cccnn1)[C@@H]1CC[C@@H]2CN(Cc3ccccc3C(=O)O)C[C@@H]21	19.65%
CCN1CCOC(CNCc2ccccc2OCc2cccnc2)C1 (stereo not given)	-46.55%
COc1ccc(NC(C)C(=O)NCCc2cccs2)cc1F (stereo not given)	38.5%
O=C(O)c1cncc(Cc2ccc(F)cc2)c1	-3.02%
Cc1cc(C)n(CC2CN(CC(=O)N3CCC3)CCO2)n1 (stereo not given)	8.64%
CC(C)(C)OC(=O)N1CC(=O)N(CCc2ccccc2)CC(O)C1 (stereo not given)	9.36%
Cc1ccc(-c2ncc(CNc3cnccc3CO)s2)cc1	80%
CCC(CO)N(Cc1ccsc1)Cc1ccccc1C#N (stereo not given)	37.6%
O=C(c1ccc(F)cc1)N1CCC2(CCN(Cc3ccccn3)C2=O)C1 (stereo not given)	2.79%
CCOc1ncccc1CNC(=O)Nc1cc(C)nn1C	-19.6%
Cc1cccc(NC2CCN(C(=O)Nc3cn[nH]c3)CC2)n1	28.8%
CC(O)(CNc1ccc(Cl)c(C#N)n1)c1ccsc1 (stereo not given)	-20.3%
O=C(O)c1cccc(CN2CCCC(Cc3ccn[nH]3)C2)c1 (stereo not given)	-0.05%
CCc1ncnc2c1CCN(CC(=O)N(C)C)CC2	30.3%
O=C(NC1CCCc2c1[nH]c1ccc(F)cc21)c1n[nH]c2c1CCCC2 (stereo not given)	-8.99%
c1csc(CN2CCC3(COCCN(CC4CC4)C3)C2)n1 (stereo not given)	-23.3%
CN1C(=O)C2(CCN(Cc3nccn3C)CC2)c2ccccc21	-19.6%
C=c1ncsc1=C1NN=C(C2CCCN2C(=O)c2ccn(CC)n2)O1 (stereo not given)	9.535%
CC(NC(=O)C1CC1)C(=O)N(C)Cc1ccsc1 (stereo not given)	16.1%
Cc1c(C(=O)N2CCS(=O)(=O)CC2)nnn1-c1ccc2ncccc2c1	46.6%
Cc1cn2c(n1)CCC(NC(=O)CCC(F)(F)F)C2 (stereo not given)	54.9%
Cc1ccc(CCN2CCC(N(C)Cc3noc(C4CC4)n3)C2)cc1 (stereo not given)	27.9%
CC(=O)N1CCC(N2CCOC(CC3CCCCC3)C2)CC1 (stereo not given)	35.2%
O=c1[nH]c2cc3c(cc2cc1CN1CCCC1c1ccccn1)CCC3 (stereo not given)	56.5%
c1cc(-c2cn3nccc3nc2C2CCCCC2)nc(N2CCCC2)n1	82.7%
CN(C)c1nc2cn(C3CCSCC3)c(=O)c-2c[nH]1	18.65%
Cc1cccc2c(CCNS(=O)(=O)C3CCOC3)c[nH]c12 (stereo not given)	39.2%
